An excerpt weighted towards active compounds, which were near 0.9% of everything screened.
SRC3 TRFRET art = flags TR-FRET format artefacts in PPARgamma SRC-3 recruitment agonist screen | 99,000 compounds, 0.39% hits | TR-FRET artefact counter-screen, PPARgamma/SRC-3 format; stronger effect = higher value | AID 1048 | TR-FRET ratio at 8 µM
SRC2 TRFRET art = TR-FRET artefact, counter-screen to PPARgamma/SRC-2 agonist assay; stronger effect = higher value; TR-FRET ratio at 8 µM; 200,000 compounds, 0.4% hits
PPARg SRC-3 ag = promotes SRC-3 coactivator recruitment by human PPARgamma; 200,000 compounds, 0.26% hits; biochemical PPARgamma/SRC-3 coactivator recruitment assay; P37231; activation, % at 8 µM; in the data active = activation above about 23%;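 also: 0% = DMSO and 100% = reference agonist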
Target sequence (P37231 whole entry, looked up): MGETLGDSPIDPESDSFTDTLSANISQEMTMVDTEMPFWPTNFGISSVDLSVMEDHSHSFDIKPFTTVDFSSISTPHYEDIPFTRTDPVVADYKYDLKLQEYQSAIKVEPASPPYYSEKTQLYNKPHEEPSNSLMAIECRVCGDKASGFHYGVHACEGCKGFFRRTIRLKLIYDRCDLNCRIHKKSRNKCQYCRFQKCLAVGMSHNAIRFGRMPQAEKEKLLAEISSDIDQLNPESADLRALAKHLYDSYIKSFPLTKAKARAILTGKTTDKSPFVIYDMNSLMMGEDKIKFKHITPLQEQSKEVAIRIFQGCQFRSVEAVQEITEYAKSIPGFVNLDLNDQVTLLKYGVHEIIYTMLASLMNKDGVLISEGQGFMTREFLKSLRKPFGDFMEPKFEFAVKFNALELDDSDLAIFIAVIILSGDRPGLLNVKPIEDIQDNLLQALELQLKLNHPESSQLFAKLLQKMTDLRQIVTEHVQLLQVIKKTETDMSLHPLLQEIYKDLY
PPARg SRC-2 ag = PPARgamma-driven SRC-2 recruitment agonism. P37231. PPARgamma LBD-SRC-2 recruitment, biochemical. activation, % at 8 µM. 200,000 compounds, 0.34% hits; in the data active = activation above about 22%;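 also: 0% = vehicle and 100% = reference agonist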
SRC1 TRFRET art = TR-FRET artefact, counter-screen to PPARgamma/SRC-1 agonist assay | TR-FRET detection artefact counter-screen, emission ratio; stronger effect = higher value | TR-FRET ratio at 8 µM | 99,000 compounds, 0.34% hits | AID 1051; in the data active = TR-FRET ratio above about 2300
PPARg SRC1 recr = PPARgamma-driven SRC-1 recruitment agonism; P37231; PPARgamma-SRC-1 coactivator recruitment biochemical assay; activation, % at 8 µM; 200,000 compounds, 0.41% hits; in the data active = activation above about 19%;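 also: 0% = DMSO and 100% = reference agonist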
* hit, by the source's call; x = no result shown; + = active, no number. Rule as the data show it, unless noted: active = TR-FRET ratio above about 2000; inactive = the rest.

SMILES	SRC3 TRFRET art	SRC2 TRFRET art	PPARg SRC-3 ag	PPARg SRC-2 ag	SRC1 TRFRET art	PPARg SRC1 recr
Nc1ccc(Sc2cnn(-c3ccccc3)c(=O)c2Cl)cc1	x	1527	-2	6	x	8
CC(=O)NC1=NC(=O)/C(=C/c2cc(C)n(-c3cccc(C(=O)O)c3)c2C)S1	1697	1638	2	5	2073	0
COc1ccc(CC(=O)Nc2cccc(C)n2)cc1OC	1405	1509	-6	-4	1501	-4
COc1cc(/C=C/C(=O)O)cc(S(=O)(=O)Nc2ccc3nc(SC)sc3c2)c1OC	1499	1820	4	10	1793	4
O=C(CSc1nnc(-c2ccc(F)cc2)c2ccccc12)Nc1ccccc1	2080*	1768	8	6	2120	11
O=C(O/N=C/C1=C(Cl)c2ccccc2CC1)c1ccc(F)cc1	x	1507	-2	-1	x	-4
COc1ccc(-n2c(O)c(C=Nc3ccccc3)c3ccccc3c2=O)cc1	1574	1565	-1	2	1953	1
COc1ccc(C2=NN(C(=O)CSc3nc4ccccc4s3)C(c3ccc(F)cc3)C2)cc1 (stereo unspecified)	1435	1326	-4	8	1833	-8
COc1ccc(OCC(=O)Nc2cccc3cccnc23)cc1	1536	1763	8	11	2429*	2
CCn1c(C(=O)N2CCC(Cc3ccccc3)CC2)cc2sccc21	x	1504	11	-5	x	0
COc1ccc(-c2[nH]c3ccccc3c2SCCNC(=O)c2ccccc2)cc1	2781*	1807	4	24*	2021	8
CCO[C@H]1OC(C(=O)N2CCN(Cc3ccc4c(c3)OCO4)CC2)=C[C@@H](c2ccccc2)[C@@H]1CCCO	1624	1574	0	1	1658	4
COc1ccc(-n2nnnc2SCC(=O)c2cc3ccccc3o2)cc1	x	2072*	2	1	x	7
O=C(Nc1ccc2oc(-c3ccccc3)nc2c1)c1ccccc1F	x	1684	-17	8	x	14
CCOCCCNCc1ccc(OC)c(OC)c1	x	2500*	-4	34*	x	5
S=C(Nc1ccc2nsnc2c1)NC1CCCCC1	1898	1719	9	6	2457*	11
COc1ccc(C2CC(c3ccccc3)=NN2C(=O)COC(=O)c2cc(S(=O)(=O)N3CCOCC3)ccc2F)cc1 (stereo unspecified)	2106*	2124*	4	5	2247	16
CC(C)N(C)C(=O)C(=O)c1cccn1-c1cccc(Cl)c1C#N	1624	1459	6	7	2315*	8
C=CCOc1c(Cl)cc(CNc2ccc(C)c(Cl)c2)cc1OC	x	1597	-10	-8	x	2
O=C(CSc1ncnc2ccccc12)Nc1cc(S(=O)(=O)N2CCCCC2)ccc1Cl	2968*	2930*	3	-5	2201	0
CC(=O)C1=C(O)C(=O)N(CCc2c[nH]c3ccccc23)C1c1cccc(O)c1 (stereo unspecified)	x	1589	-3	-1	x	-6
CCCOc1cc(N(CC)CC)ccc1/C=C(/C#N)c1nc2ccc(C)cc2[nH]1	x	2008*	5	37*	x	2
C=CCn1c(=NC(=O)c2cc(-c3cccs3)nc3ccccc23)sc2cc(S(N)(=O)=O)ccc21	2319*	1739	3	4	1639	7
Cc1ccc(N2C(=O)CSC2c2cccs2)cc1 (stereo unspecified)	x	1646	12	5	x	-3
CC(=O)c1c(C)nc2nonc2c1N	x	1652	-12	-2	x	7
Cc1ccc(-n2c(=S)[nH]c3sc4c(c3c2=O)CCC4)cc1	2074*	1859	8	12	2142	8
O=C(NCC(=O)N(CCN1CCOCC1)C(C(=O)NC1CCCC1)c1cccs1)c1ccco1 (stereo unspecified)	x	1634	7	6	x	-2
O=C1c2cccc(OCC(=O)N3CCCc4ccccc43)c2CCN1Cc1ccc(Br)cc1	1560	1367	-6	-7	1638	1
Cc1ccc(NC(=O)c2sc3ccccc3c2Cl)nc1	x	1782	12	4	x	36*
Cc1ccc(S(=O)(=O)NCC(=O)OCC(=O)c2cccs2)cc1	x	1454	-2	-3	x	-1

Source: PubChem BioAssay (The Scripps Research Institute Molecular Screening Center)
